An excerpt weighted towards active compounds, which were near 3.5% of everything screened.
FBW7 act: human FBW7 E3 ligase activation, primary screen | Q969H0 | AlphaScreen FBW7–phospho-cyclin E peptide binding, activator screen | normalized activity (activation), % at 26.1 µM | hit rate 0.13% among 650,000; in the data active means normalized activity above about 1.9%;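 further: purified mutant Fbw7 with reduced substrate affinity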
GPR151 activ: activators of human GPR151; Q8TDV0; AID 1508602; hit rate 1% among 650,000; PathHunter beta-arrestin GPR151 cells, luminescence; activation, % at 11.2 µM; in the data active means activation above about 4.9%;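 further: 0% = median of compound wells and 100% = cells with positive control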
TEAD-YAP inh: TEAD-YAP interaction inhibition | HEK-TIYL cells, TEAD-Gal4/YAP UAS-luciferase luminescence | inhibition, % at 9.12 µM | hit rate 1.4% among 640,000 | AID 1259422; in the data active means inhibition above about 32%;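 further: 0% = median of test compound wells and 100% = reference inhibitor wells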
MITF primary: human MITF inhibition, primary screen. O75030. AlphaScreen MITF homodimerization, bead proximity signal. inhibition, % at 2.6 µM. hit rate 0.91% among 650,000; in the data active means inhibition above about 50%;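 further: 0% = vehicle wells with protein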
GPR151 confirm: confirmation of human GPR151 activators | shares compounds with GPR151 activ | GPR151 PathHunter beta-arrestin cells, luminescence, 90 min; % of EA-reagent control over plate median | activation, % at 11.2 µM | 6,700 tested, under 10 active | AID 1508609;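 active means mean percent activation across replicates above the confirmation screen cutoff of 4.91%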
GPR119 counter: counter-screen for GPR151 activators: effect on human GPR119. shares compounds with GPR151 activ. GPR119 PathHunter beta-arrestin cells, luminescence, 90 min; 0 = compound-well median, 100 = enzyme-acceptor control. activation, % at 11.2 µM. hit rate 0.3% among 6,700. AID 1508611;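 active means mean percent activation in the counterscreen above 29.09%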;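 further: counterscreen on off-target GPR119 to flag nonselective hits from the GPR151 activator screen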
* hit, by the source's call; / = not tested or not shown; ! = repeats disagree.

SMILES	FBW7 act	GPR151 activ	TEAD-YAP inh	MITF primary	GPR151 confirm	GPR119 counter
COc1ccc(Nc2c(-c3ccc(C)cc3)c(=O)c2=O)cc1	0	1	-5	-8	/	/
Cc1ccn2cc(-c3ccc(NC(=O)CCc4ccccc4)cc3)nc2n1	0	-2	-26	-9	/	/
O=C(COc1ccc(Cl)cc1Cl)N/N=C\c1ccc([N+](=O)[O-])s1	0	5.7*	10	7	-1	-12
Cc1nc2nc(SCC(=O)NC3CCCCC3)nn2c(C)c1Cc1c(F)cccc1Cl	0	6.4*	4	8	0	2
CCCN1C(=O)C[n+]2ccccc2C1C(=O)Nc1ccccc1C (stereo not drawn)	1	12*	2	2	1	2
Cc1ccc(N2CC(NC(=O)c3ccccc3C(F)(F)F)CC2=O)cc1C (stereo not drawn)	0	1	-3	-2	/	/
CCOC(=O)C(N)CSC1CC(=O)N(c2ccc(OC)cc2)C1=O (stereo not drawn)	0	0	-9	3	/	/
CCC(Sc1nc2ccccc2c(=O)n1CCc1ccc(OC)c(OC)c1)C(=O)N(CC)CC (stereo not drawn)	1	6.0*	5	19	1	9
O=C(Nc1ccccc1F)C1CCN(C(=O)Cc2ccccc2)CC1	0	5.4*	1	3	-1	-12
O=C(CCC(=O)OCC(=O)c1ccc(Cl)c(Cl)c1)Nc1ccccc1	0	5.5*	-1	-1	1	1
CCSCCOC(=O)C1=C(C)NC2=C(C(=O)CC(c3cccs3)C2)C1c1ccc(F)cc1 (stereo not drawn)	1	-1	11	-5	/	/
O=C1NC(=S)S/C1=C\c1ccc(I)o1	0	-1	-1	48	/	/
O=C(CCC1CCCC1)N1CCN(C(=O)c2cccc(F)c2)CC1	0	-1	-10	-12	/	/
CCOCCc1nnc(NC(=O)CC(c2ccccc2)c2ccccc2)s1	1	8.6*	2	20	0	9
O=C(N/C(=C\c1cccc(Cl)c1Cl)C(=O)N1CC2CC(C1)c1cccc(=O)n1C2)c1ccccc1 (stereo not drawn)	0	1	-8	3	/	/
Nc1ncnc(N2CCCc3ccccc32)c1[N+](=O)[O-]	0	0	7	3	/	/
O=C(O)COc1ccc(C2C3=C(CCCC3=O)OC3=C2C(=O)CCC3)cc1	0	6.2*	0	2	1	0
CCc1nnc(NC(=O)C2(c3cccc(F)c3)CCCC2)s1	0	5.2*	0	8	1	-2
COc1ccccc1N1CCN(C(=O)COc2cccc(C)c2C)CC1	0	0	4	18	/	/
CN(C)/N=C/c1ccc(/C=N\NC(N)=S)cc1	0	-2	1	0	/	/
O=C(Nc1nc2c(s1)CCCC2)C1CN(c2nc3ccccc3s2)C1	0	9.8*	-17	3	0	-1
O=C(OCCNC1=C(n2nnc3ccccc32)C(=O)c2ccccc2C1=O)c1ccccc1	-1	0	-6	7	/	/
Cc1ccc(S(=O)(=O)n2cc(-c3ccnc(N)c3)c3cc(Br)cnc32)cc1	/	7.6*	/	/	0	-2
C#CCCCO/N=C1\C[C@@H](O)[C@@H](O)[C@@H]2[C@@H]3C(=O)N([C@@H](C)c4ccccc4)C(=O)[C@@H]3CC[C@H]12	0	9.5*	/	14	1	6
CCCC(=O)Nc1nn2c(CC(C)C)nnc2s1	0	7.1*	-5	-2	1	1
SMILES	FBW7 act	GPR151 activ	TEAD-YAP inh	MITF primary	GPR151 confirm	GPR119 counter
CN(CCc1ccccn1)c1nc2nonc2nc1NCc1ccccc1	0	-1	-1	4	/	/
Cn1ccnc1SCc1cc(=O)c(OC(=O)c2ccccc2[N+](=O)[O-])co1	0	5.8*	6	12	0	0
COc1cccc(CN2CCSCC2)c1OC	0	0	-6	32	/	/
Cc1cc(C)c(S(=O)(=O)Nc2ccc(O)c(C(=O)O)c2)cc1C	0	10*	0	1	1	-2
N#CCC(=O)N/N=C/c1cn(CC(=O)Nc2ccc(F)cc2)c2ccccc12	0	2	11	1	/	/
CC(=O)c1ccc(NC(=O)c2ccccc2NS(=O)(=O)c2ccc(C)cc2)cc1	0	2	14	-1	/	/

Screens: PubChem BioAssay, The Scripps Research Institute Molecular Screening Center
